# Screening data from PubChem.
# Only a selection was taken, and hits are over-represented in it overall.
# Cruzain inh Det = inhibitors of Trypanosoma cruzi cruzain with detergent; P25779; purified cruzain, Z-FR-AMC fluorescence, 0.01% Triton; Potency, µM, hits mostly inhibitors; hit rate 0.43% among 200,000; AID 1478; also: nearly all actives have a fitted effect of over 40% in size
# Target sequence (P25779 123-467 limits assumed): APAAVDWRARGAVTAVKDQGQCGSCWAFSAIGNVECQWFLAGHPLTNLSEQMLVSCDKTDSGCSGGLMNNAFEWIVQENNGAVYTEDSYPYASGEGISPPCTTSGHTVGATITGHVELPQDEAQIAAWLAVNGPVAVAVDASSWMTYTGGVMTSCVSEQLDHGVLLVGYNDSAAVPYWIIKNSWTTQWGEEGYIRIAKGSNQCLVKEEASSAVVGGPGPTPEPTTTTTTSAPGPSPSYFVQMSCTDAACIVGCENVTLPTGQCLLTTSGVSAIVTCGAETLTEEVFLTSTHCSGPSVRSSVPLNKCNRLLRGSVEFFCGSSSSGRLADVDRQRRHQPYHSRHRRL
#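 Steps: dispense cruzain (1.5 nM final) in acetate buffer pH 5.5 with DTT and 0.01% Triton X-100; pin-transfer compounds; incubate 15 min RT; add Z-FR-AMC (2 uM final); read fluorescence every 30 s, using the 60 s intensity change.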
# Cruzain noTriton = cruzain (T. cruzi) inhibition without detergent. P25779. purified cruzain, Z-FR-AMC fluorescence, no detergent. hit rate 2.3% among 200,000. Potency, µM, most hits filed as inhibitors; also: nearly all actives have a fitted effect of over 40% in size
#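 Detergent-free condition (0.00005% Triton X-100) in acetate buffer pH 5.5 with DTT. 1.5 nM enzyme and compound were pre-mixed 15 min, then 2 uM Z-FR-AMC substrate added; reaction progress from fluorescence change between first and third reads (60 s).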
# NS1 function inh = influenza NS1 inhibition. Potency, µM (doses to about 46.1 µM). hit rate 0.4% among 270,000. AID 2326; calls by dose curve; also: actives are rising curves; nearly all actives have a fitted effect of over 50% in size
#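 A cell-based growth assay was used: compounds that relieve NS1-induced slow growth of budding yeast raise OD600. Assay medium was yeast nitrogen base with ammonium sulphate and -URA supplement, pH 6.0, with 2% galactose.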
# Hits are given with their value; - = inactive; ? = inconclusive; . = no result shown; ! = not active in a repeat. Unless noted, calls follow the shape of the dose curve; as a rule, active = well fitted curve in the direction sought with a large enough effect; inconclusive = small, poorly fitted or top-dose-only effect, or another doubt; inactive = no such curve, though single readings can be large; an effect the other way counts as inactive or inconclusive.
SMILES,Cruzain inh Det,Cruzain noTriton,NS1 function inh
CSCC[C@H](NC(=O)c1cc([N+](=O)[O-])ccc1Cl)c1nc2ccccc2[nH]1,22µM,-,-
CCc1ccccc1NC(=O)c1ccc2c(c1)N(Cc1cccc(Cl)c1)C(=O)c1ccccc1S2(=O)=O,-,16µM,.
CC1CC(C)CN(c2ccc(C(=O)OCC(=O)NC3CCCc4ccccc43)cc2[N+](=O)[O-])C1 (stereo unspecified),-,?,-
CC(=O)NCCc1nc2ccccc2n1CCOc1ccc(C)cc1,.,.,-
COc1cc([N+](=O)[O-])ccc1NC(=O)NN1CCN(C)CC1,.,.,-
COc1cc(/C=C(\C#N)c2nc3ccccc3[nH]2)cc(Br)c1OCc1ccccc1,-,?,-
CCN(CC)CCSc1nnc2c3cc(F)ccc3n(C)c2n1,16µM,13µM,.
Cc1cc(/C=C(\C#N)c2nc3ccccc3[nH]2)c(C)n1C,-,?,-
CC1(C)CC(NC(=O)c2cc(COc3cccc(C(F)(F)F)c3)on2)CCO1 (stereo unspecified),.,.,-
Cc1ccc(CN2C(=O)C3CCCN3c3ccc(C#N)cc32)cc1 (stereo unspecified),-,10µM,-
CNC(=S)N/N=C/c1cc(C)n(-c2ccc(Cl)c(Cl)c2)c1C,-,32µM,-
Nc1nc(N2CCN(C(c3ccccc3)c3ccccc3)CC2)n[nH]1,.,.,-
C[C@@H]1C[C@H]2[C@@H]3CCC4=CC(=O)C=C[C@]4(C)[C@@]3(F)[C@@H](O)C[C@]2(C)[C@H]1C(=O)CO,-,-,-
CN1CCN(CCNC(=O)c2cn(Cc3ccccc3F)nn2)CC1,.,.,-
N#Cc1cc(-c2ccccc2)nnc1Sc1ccccc1,-,25µM,-
Cc1cc(=O)[nH]c2nnc(SCc3ccc(Cl)cc3)n12,-,?,.
O=S1(=O)c2ccccc2N=NN1Cc1ccc(Cl)cc1,?,?,-
COc1ccc(Nc2oc(-c3ccc(COc4ccc(OC)cc4)o3)nc2C#N)cc1,-,-,.
COc1ccc(Nc2nc(-c3cccs3)cs2)cc1,-,16µM,-
CC1(C)CC(=O)C(C=NCCc2ccc(O)cc2)=C(O)C1,-,-,-
COc1ccc(/C=N/NC(=S)Nc2ccccc2)cc1COc1ccccc1F,-,13µM,-
Cc1ccc(-n2ncc3c(NCc4ccccc4)ncnc32)cc1,-,-,-
Cc1cc(N=Nc2ccc(Cl)cc2)cc(CN2CCCC2)c1O,.,.,-
Cc1ccc(C(=O)Nc2ccc(N3CCN(S(C)(=O)=O)CC3)cc2)cc1,-,16µM,-
CCCC1C(=O)N(Cc2ccccc2)C(=O)CC1C (stereo unspecified),.,.,-
SMILES,Cruzain inh Det,Cruzain noTriton,NS1 function inh
O=C(Nc1ccc(NC(=O)c2cc3ccccc3o2)cc1)c1ccccc1,-,3.2µM,.
O=c1c(CCc2ccccc2)nc2cncnc2n1Cc1ccccc1Cl,-,3.2µM,.
COC(=O)CSc1ncc2c(n1)-c1ccccc1N(Cc1ccccc1C)S2(=O)=O,-,13µM,.
CCNc1c(NC(=O)c2ccc3c(c2)OCO3)c(=O)oc2ccccc12,.,.,-
Cc1onc(-c2c(Cl)cccc2Cl)c1C(=O)NC(=S)Nc1sc2c(c1C(N)=O)CCC(C)C2 (stereo unspecified),-,4µM,-
Cc1nc(N)sc1-c1csc(Nc2ccccn2)n1,?,13µM,-
O=C(Cn1c(=O)c2ccccc2n(CC(=O)Nc2ccc(Cl)cc2)c1=O)NCCc1ccccc1,-,13µM,.
NC(=S)N/N=C/c1c(O)c(Br)cc2oc3c(c12)CCCC3,.,.,-
CCOc1ccc(S(=O)(=O)N2CCN(c3ccc(C)cc3C)CC2)c2ccccc12,-,3.16µM,.
CN1C(=S)SC(C)(C)C1(C)NO (stereo unspecified),-,-,-
COc1ccc(CNC(=O)[C@H]2C[C@@H]2[C@H](NP(=O)(c2ccccc2)c2ccccc2)c2ccccc2)cc1OC,-,?,.
O=c1c(-c2ccc(F)c(F)c2)nc2cncnc2n1Cc1ccccc1Cl,-,-,.
O=C(NCCNc1ccnc2cc(Cl)ccc12)c1ccccc1F,.,.,-
CC1=C(C#N)C2(O)C(=O)c3ccccc3C2(O)N1 (stereo unspecified),.,.,-
Cc1ccc2[nH]c(=O)c(CN(Cc3cccs3)Cc3nnnn3Cc3ccccc3)cc2c1,-,-,?
COc1ccc(C2/C=C\CN(C(=O)OCC3c4ccccc4-c4ccccc43)CC(=O)N2Cc2cccc(F)c2)cc1 (stereo unspecified),-,25µM,.
O=C(COc1ccc(Br)cc1)NNC(=S)NCc1ccccc1,.,.,-
COc1cccc(/C=C/c2nc(C#N)c(NCCN(C)C)o2)c1,25µM,20µM,.
CCCNc1nc(Cl)nc(Nc2ccc(Cl)cc2)n1,.,.,-
O=C(c1ccc2c(c1)N(Cc1ccc(Cl)cc1)C(=O)c1ccccc1S2(=O)=O)N1CCC(Cc2ccccc2)CC1,-,13µM,.
CCN(CC)S(=O)(=O)c1ccc(/C=C/C(=O)OCC(=O)Nc2cccc3ccccc23)cc1,-,-,-
O=S(=O)(c1ccccc1)N1CCC[C@@]2(CCN(c3ccccc3)C2)C1,-,15.8µM,.
O=C(COC(=O)/C=C/c1ccc(Cl)cc1)Nc1ccccc1-c1ccccc1,-,-,-
CC1CCCN(c2ccc(C(=O)OCn3nnc4ccccc4c3=O)cc2[N+](=O)[O-])C1 (stereo unspecified),-,?,?
CSCC[C@H](NC(=O)COc1ccc(Cl)cc1)c1nc2ccccc2[nH]1,7.1µM,13µM,-
SMILES,Cruzain inh Det,Cruzain noTriton,NS1 function inh
O=C(Nc1c(C(=O)Nc2ccc(F)cc2)oc2ccccc12)c1cc2ccccc2o1,-,13µM,.
COCCCN1C(=O)c2ccccc2CC1(C)C(=O)NC1CCCCC1 (stereo unspecified),-,-,.
CCN1CCc2nc(NC(=O)CC(c3ccccc3)c3ccccc3)sc2C1,-,32µM,-
O=C(Nc1c2c(nn1-c1ccc(Cl)cc1)CS(=O)(=O)C2)c1ccc(Br)cc1,-,-,.
Cc1ccc(NC(=O)c2ccc(OC(=O)c3cc4ccccc4o3)cc2)cc1,-,7.9µM,-
COc1ccc(-c2cc(-c3ccccc3)nc(SCC(=O)Nc3ccccc3F)c2C#N)cc1,-,-,.
CCc1nnc(NC(=O)CSc2nc(-c3ccccc3)cc(-c3ccc(OC)cc3)c2C#N)s1,-,12.6µM,-
CCCCN(C)CC(O)Cn1cc(/C=C/C(=O)c2ccc(OCC)cc2)c2ccccc21 (stereo unspecified),-,-,-
CC1(C)CC2CC(C)(CN2C(=O)COC(=O)c2cc(Cl)cc(Cl)c2N)C1 (stereo unspecified),-,-,-
CCc1ccc(S(=O)(=O)c2c(C(=O)c3ccccc3)cnc3ccc(CC)cc23)cc1,-,?,.
Cc1ccccc1-n1c(Cn2c(=O)sc3ccccc32)nnc1SCC(=O)N1CCCC1,-,-,-
CCOc1cc(/C=N\NC(=O)c2ccc(NC(=O)C(C)(C)C)cc2)ccc1OC(=O)c1cccc(C)c1,-,-,-
COc1ccc(CN(CC(=O)NCCc2ccccc2)C(=O)CCC(=O)Nc2cc(C)ccn2)cc1,.,.,-
Cc1ccc2nc(/C(C#N)=C/c3ccc(-c4cccc([N+](=O)[O-])c4)o3)[nH]c2c1,-,?,?
CC(CC(=O)N1CCN(c2ccccc2F)CC1)c1ccccc1 (stereo unspecified),-,-,-
CCOC(=O)N1CCN(C(=S)NC2CCCCC2)CC1,-,-,-
Cc1ccc(NC(=O)Cn2nnc(C(=O)NCCc3ccccc3)c2N)cc1Cl,-,?,-
